Among the data in the supplement of paper PMC6555819 are PBM binding z-score values, retold here.

The test system of this assay is VDR:RXRa (NR concentration 270 nM, RXRa partner concentration 90 nM). The assay can be described thus: PBM binding z-score (relative to random genomic background probes); higher = stronger binding; sequences stand for … in GC…GCGATTGACAGCGTAGAATGAAGG
As for the experimental part: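 Protein-binding microarray (Agilent 4x180K custom design, double-stranded 60-nt probes: 5' GC cap, 34-nt variable region, 24-nt constant primer region; full probe sequence given). Purified or IVT nuclear receptor:RXRα heterodimers (3:1 NR:RXRα, mostly 270:90 nM) or homodimers were incubated for 1 h in PBS with 2% milk and no ligand, then detected with Alexa488 antibodies. Fluorescence from o1-orientation probes (~5 replicates averaged) was converted to z-scores against 500 random hg19 background probes. Variable regions are seed direct-repeat (DR0–DR5) sites, all their single-nucleotide variants and half-site ablations.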
Regarding GCGACTGGAGCAAAGCAGGTTACCATAAGGTTGG, the PBM binding z-score is -0.418.

TAGCCTAGGTCCTGCGGGCCAGTATAGTGTCGGC: the PBM binding z-score is -1.05.

As to ACTATTTGTTGACTTAGGGCAACCGATACGACGC, the PBM binding z-score was determined as 0.227.

For the sequence CCTACCGGGCCATCAGGTCATTGATATCAACGTT, the PBM binding z-score was determined as 1.83.

CCTCGGAGGACAGAAGGTCAGAACTGTCCGCTTT yielded a PBM binding z-score of 0.995.

As to GCGACTGGGGCAAAGCAGGTTACCACAAGGTTGG, the PBM binding z-score amounted to 0.0392.

The sequence ATCTCTAGGTCAAGATAGTTCAGTGAATGCAAAT came in with a PBM binding z-score of 4.44.

The sequence AATACAGGGTCATCGTAGGGCAGAGTACGCACAG had a PBM binding z-score of 5.71.

In the case of TCTTGTAGATCAAGCAGGCTAAGAAAGCCTGAGT, the PBM binding z-score is -0.214.

On to CCAGACAGGTGAGAAGGTAACTCACCCTCGATTA, for which the PBM binding z-score came out at 0.0837.

CCTAGCAGGCCAGGGTCACTGAAGCATTTCGCTT returned a PBM binding z-score of 2.68.

On to CGAACTAGGTCAGAACATGACAGTGAAGGATGAT, for which the PBM binding z-score turned out to be 0.229.

TCGAGTAGGTTAGGGGCATTCAAAATGGCGTCGA returned a PBM binding z-score of 0.856.

GCTTGTACATCAAGGTTAAGAAAGACTAAGCTAA showed a PBM binding z-score of 0.208.

Consider TCATATAGGTAATACAGGTAAAAGTCGGCATCTA, for which the PBM binding z-score amounted to 1.24.

Consider CCTAGCAGGCCAATCTGGTTCACTCAAGGCTTGA, for which the PBM binding z-score turned out to be 0.38.

On to ACTATTAGTTGAGAAGAGGGCAACCGATAGGTTG, for which the PBM binding z-score is 0.507.

For CCTAGCAGGCCAATCTGGGTCATTCAAGGCTTGA, the PBM binding z-score came out at 1.06.

As for GCTTACGAGTCAAAGGTTATAGCATGAATAGAAT, the PBM binding z-score is 2.16.

For the sequence TCATATGGGTAATACAGGTGAAAGTCGGCATCTA, the PBM binding z-score was 0.677.

Sequence GCTAGTTGGTCAGTAAAAGGTCACACACCGGTCG gave a PBM binding z-score of 3.89.

On to TGAATGAGGTTATGAGATCAGGGAACGTTGCAAA, for which the PBM binding z-score is 0.987.

Take TCTAGTTGGTCACGGAGGTCACAGACGACGGGTA: the PBM binding z-score worked out at 5.81.

ATCGCAAGGTCGACGAGGTGAGTATACACCGTTT returned a PBM binding z-score of 4.11.

TGAATGAGGTTATAAGATAAGGGAACGTTGCAAA yielded a PBM binding z-score of 0.811.

On to TCTTGTAGATCAATAGAGCTTAAGAAAGTGCGCT, for which the PBM binding z-score is -0.108.

Sequence TCGTGTAGATCAGCAGGTTAAGAAAGCTGGCCAA showed a PBM binding z-score of 0.0438.

In the case of CGAAGTAGGTCAAGGACAGTGAATCTCCGCACGC, the PBM binding z-score stood at 1.52.

The sequence GATACAAGGTCAAGGCCAGAGTACGCGTATTGAT showed a PBM binding z-score of 4.39.

In turn, CCAACGAGGGCATGAGTTGATAGCAAATGCCGAT came in with a PBM binding z-score of 1.09.

ACTATTAGTTGAGACGTGGGCAACCGATAGGTTG came in with a PBM binding z-score of -0.5.

TCGCGGAGGACACGAAGGTCAGAGCTTTCCAGAG yielded a PBM binding z-score of 2.1.

CGAGCTAGGTCAAGGACAGTGAATCTCCGCACGC returned a PBM binding z-score of 0.904.

As to ACTAGCAGGTCAAGTTTGGGTCACTCAAACAAAG, the PBM binding z-score was 4.68.

For the sequence TCTAGTTGGTCACGGAGGTCACACCCGACGGGTA, the PBM binding z-score came to 5.67.

As to TCTCGGAGGACACGAAGGTCAGAACTTTCCAGAG, the PBM binding z-score came to 2.18.

ACTAGTTGGTCAGCTGAGGTCACATACAATTCGG: the PBM binding z-score worked out at 4.21.

In turn, CGAACTAGGACATTGACAGGACAGTGAATAGTAA showed a PBM binding z-score of -0.192.

Consider CAAACTAAGTCAAGGTCAAAGTCGGTTTGTGCCA, for which the PBM binding z-score stood at 4.62.

The sequence CCTGCTAGGTCAAGGTCAGCTAATCTACAGTATG displayed a PBM binding z-score of 3.4.
